Reference: the supplement of paper PMC6411743
± gives the standard deviation of the averaged measurements. About 6,200 targets were measured; listed, in parts, are those with the largest changes and a random draw of the rest.

What was measured:
Test in all cases: NP40-soluble protein abundance relative to vehicle (solubility fold change) (ratio); higher = more soluble protein in presence of AMP-PNP
KIAA0319L = target: T1, KIAA0319L (UniProt Q8IZA0)
T1 sequence (whole entry): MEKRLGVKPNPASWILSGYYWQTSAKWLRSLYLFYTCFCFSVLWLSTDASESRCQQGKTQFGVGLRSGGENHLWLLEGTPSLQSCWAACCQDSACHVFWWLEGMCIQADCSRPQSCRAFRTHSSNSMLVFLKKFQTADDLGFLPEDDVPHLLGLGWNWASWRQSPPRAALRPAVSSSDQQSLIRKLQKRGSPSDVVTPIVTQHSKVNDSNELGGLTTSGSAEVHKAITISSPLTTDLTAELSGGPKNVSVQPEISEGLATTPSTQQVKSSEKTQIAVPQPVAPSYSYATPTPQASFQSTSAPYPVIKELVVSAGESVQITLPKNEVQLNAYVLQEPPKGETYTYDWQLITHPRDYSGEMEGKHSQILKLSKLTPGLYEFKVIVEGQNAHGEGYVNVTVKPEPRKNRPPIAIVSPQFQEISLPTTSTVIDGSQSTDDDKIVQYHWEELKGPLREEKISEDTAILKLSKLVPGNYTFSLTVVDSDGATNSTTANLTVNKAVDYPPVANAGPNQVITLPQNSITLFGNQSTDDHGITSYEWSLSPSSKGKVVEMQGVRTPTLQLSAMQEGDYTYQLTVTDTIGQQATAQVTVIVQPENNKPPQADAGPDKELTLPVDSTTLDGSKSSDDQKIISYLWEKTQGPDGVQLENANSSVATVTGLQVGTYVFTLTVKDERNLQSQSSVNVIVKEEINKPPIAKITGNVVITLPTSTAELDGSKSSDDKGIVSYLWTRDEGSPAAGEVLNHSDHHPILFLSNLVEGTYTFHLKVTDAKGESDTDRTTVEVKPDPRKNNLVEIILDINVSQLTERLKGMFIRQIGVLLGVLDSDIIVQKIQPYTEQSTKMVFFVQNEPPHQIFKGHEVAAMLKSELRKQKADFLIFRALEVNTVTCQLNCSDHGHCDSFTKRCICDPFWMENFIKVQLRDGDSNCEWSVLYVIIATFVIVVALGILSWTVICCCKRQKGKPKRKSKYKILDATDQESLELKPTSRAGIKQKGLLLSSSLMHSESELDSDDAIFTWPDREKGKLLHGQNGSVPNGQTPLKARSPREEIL
Outline: (§1)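 Eight concentrations, 0.1 to 10 mM, were tested on Jurkat crude lysate for 10 min at room temperature and then 3 min at 37 °C, in three independent experiments. The lysate was solubilised with 0.8% NP40 and benzonase, ultracentrifuged, and the supernatant TMT-labelled for LC-MS/MS. Each value is the fold change against the detergent-processed vehicle in its own replicate, from vsn-normalised intensities.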

NUFIP2 = target: T2, NUFIP2 (UniProt Q7Z417)
T2 sequence (whole entry): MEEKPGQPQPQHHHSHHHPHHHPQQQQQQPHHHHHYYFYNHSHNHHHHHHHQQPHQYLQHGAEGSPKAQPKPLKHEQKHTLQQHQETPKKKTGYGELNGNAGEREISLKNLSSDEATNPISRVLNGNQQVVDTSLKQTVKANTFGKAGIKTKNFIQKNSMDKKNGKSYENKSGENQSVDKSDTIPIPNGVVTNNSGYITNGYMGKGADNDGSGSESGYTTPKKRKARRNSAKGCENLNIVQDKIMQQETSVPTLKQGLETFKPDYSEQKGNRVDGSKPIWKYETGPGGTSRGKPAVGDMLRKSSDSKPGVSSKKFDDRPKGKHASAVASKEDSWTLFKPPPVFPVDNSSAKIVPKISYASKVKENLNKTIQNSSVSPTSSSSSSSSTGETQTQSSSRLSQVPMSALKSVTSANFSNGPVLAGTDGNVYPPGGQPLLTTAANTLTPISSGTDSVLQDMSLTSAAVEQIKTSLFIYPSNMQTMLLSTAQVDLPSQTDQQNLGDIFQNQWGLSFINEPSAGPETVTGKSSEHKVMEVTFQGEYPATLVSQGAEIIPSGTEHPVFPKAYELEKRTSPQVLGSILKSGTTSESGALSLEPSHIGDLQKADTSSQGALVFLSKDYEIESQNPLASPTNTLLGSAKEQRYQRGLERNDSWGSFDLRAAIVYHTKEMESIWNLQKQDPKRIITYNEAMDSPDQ
Outline: as §1

PINX1 = target: T3, PINX1 (UniProt Q96BK5)
T3 sequence (whole entry): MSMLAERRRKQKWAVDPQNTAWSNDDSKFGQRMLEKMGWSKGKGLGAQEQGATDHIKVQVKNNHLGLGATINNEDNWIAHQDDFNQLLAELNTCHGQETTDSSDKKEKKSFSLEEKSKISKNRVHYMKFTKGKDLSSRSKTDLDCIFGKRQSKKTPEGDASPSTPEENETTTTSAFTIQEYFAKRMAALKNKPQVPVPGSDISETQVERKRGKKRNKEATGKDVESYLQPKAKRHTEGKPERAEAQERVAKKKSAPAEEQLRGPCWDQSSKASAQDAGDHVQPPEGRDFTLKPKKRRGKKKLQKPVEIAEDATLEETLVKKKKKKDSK
Outline: as §1

TTF1 = target: T4, TTF1 (UniProt Q15361)
T4 sequence (whole entry): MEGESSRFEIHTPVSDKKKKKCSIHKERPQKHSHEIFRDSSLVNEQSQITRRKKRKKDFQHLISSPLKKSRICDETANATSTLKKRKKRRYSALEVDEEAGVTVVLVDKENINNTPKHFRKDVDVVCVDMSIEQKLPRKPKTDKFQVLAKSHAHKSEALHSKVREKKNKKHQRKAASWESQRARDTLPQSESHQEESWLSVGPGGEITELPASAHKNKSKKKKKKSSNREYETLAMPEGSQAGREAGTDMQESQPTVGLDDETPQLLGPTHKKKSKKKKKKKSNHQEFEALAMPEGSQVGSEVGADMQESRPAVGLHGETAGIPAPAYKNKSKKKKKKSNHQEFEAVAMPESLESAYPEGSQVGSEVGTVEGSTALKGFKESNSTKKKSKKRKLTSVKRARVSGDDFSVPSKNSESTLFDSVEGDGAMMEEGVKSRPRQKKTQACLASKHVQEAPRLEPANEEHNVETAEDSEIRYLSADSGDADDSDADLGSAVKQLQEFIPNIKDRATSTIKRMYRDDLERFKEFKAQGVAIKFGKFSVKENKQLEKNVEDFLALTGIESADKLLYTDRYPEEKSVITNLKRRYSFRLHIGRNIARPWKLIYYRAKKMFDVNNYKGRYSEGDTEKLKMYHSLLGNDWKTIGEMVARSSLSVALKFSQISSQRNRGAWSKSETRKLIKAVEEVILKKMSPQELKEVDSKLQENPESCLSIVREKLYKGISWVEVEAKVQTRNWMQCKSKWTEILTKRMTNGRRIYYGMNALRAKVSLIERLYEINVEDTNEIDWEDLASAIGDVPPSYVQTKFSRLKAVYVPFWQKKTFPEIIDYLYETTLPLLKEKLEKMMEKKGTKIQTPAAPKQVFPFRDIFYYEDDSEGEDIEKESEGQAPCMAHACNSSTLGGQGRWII
Outline: as §1

UniProt Q147X3|Q147X3-2 = target: T5, UniProt Q147X3|Q147X3-2
T5 sequence (whole entry): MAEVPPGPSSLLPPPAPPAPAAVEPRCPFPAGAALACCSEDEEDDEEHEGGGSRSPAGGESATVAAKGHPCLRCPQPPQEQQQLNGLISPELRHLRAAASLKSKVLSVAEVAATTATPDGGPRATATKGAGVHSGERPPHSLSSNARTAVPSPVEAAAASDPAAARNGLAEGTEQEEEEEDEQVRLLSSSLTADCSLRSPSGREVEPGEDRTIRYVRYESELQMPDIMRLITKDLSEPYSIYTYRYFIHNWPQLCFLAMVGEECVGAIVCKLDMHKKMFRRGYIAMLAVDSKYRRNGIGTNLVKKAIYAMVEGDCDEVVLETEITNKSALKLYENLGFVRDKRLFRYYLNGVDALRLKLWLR
Outline: as §1

Molecule `Nc1ncnc2c1ncn2[C@@H]1O[C@H](COP(=O)(O)OP(=O)(O)NP(=O)(O)O)[C@@H](O)[C@H]1O` [adenylyl imidodiphosphate] has an NP40-soluble protein abundance (KIAA0319L; concentration: 1mM) of 1.01 ± 0.014, an NP40-soluble protein abundance (KIAA0319L; concentration: 2mM) of 1.03 ± 0.033 and an NP40-soluble protein abundance (KIAA0319L; concentration: 4mM) of 0.977 ± 0.025. For the same molecule, the NP40-soluble protein abundance (KIAA0319L; concentration: 6mM) was 0.969 ± 0.034, the NP40-soluble protein abundance (KIAA0319L; concentration: 8mM) was 0.976 ± 0.017 and the NP40-soluble protein abundance (KIAA0319L; concentration: 10mM) was 0.9945 ± 0.0054. It also gave an NP40-soluble protein abundance (NUFIP2; concentration: 1mM) of 1.11 ± 0.029, an NP40-soluble protein abundance (NUFIP2; concentration: 2mM) of 1.22 ± 0.066 and an NP40-soluble protein abundance (NUFIP2; concentration: 4mM) of 1.24 ± 0.023. The NP40-soluble protein abundance (NUFIP2; concentration: 6mM) was 1.26 ± 0.14, the NP40-soluble protein abundance (NUFIP2; concentration: 8mM) was 1.27 ± 0.14 and the NP40-soluble protein abundance (NUFIP2; concentration: 10mM) was 1.37 ± 0.12. It also gave an NP40-soluble protein abundance (PINX1; concentration: 1mM) of 1.15 ± 0.053, an NP40-soluble protein abundance (PINX1; concentration: 2mM) of 1.27 ± 0.034 and an NP40-soluble protein abundance (PINX1; concentration: 4mM) of 1.36 ± 0.09. It also gave an NP40-soluble protein abundance (PINX1; concentration: 6mM) of 1.51 ± 0.057, an NP40-soluble protein abundance (PINX1; concentration: 8mM) of 1.59 ± 0.083 and an NP40-soluble protein abundance (PINX1; concentration: 10mM) of 1.8 ± 0.079. It also gave an NP40-soluble protein abundance (TTF1; concentration: 1mM) of 0.967 ± 0.024, an NP40-soluble protein abundance (TTF1; concentration: 2mM) of 0.963 ± 0.024 and an NP40-soluble protein abundance (TTF1; concentration: 4mM) of 0.957 ± 0.025. For the same molecule, the NP40-soluble protein abundance (TTF1; concentration: 6mM) was 0.96 ± 0.046, the NP40-soluble protein abundance (TTF1; concentration: 8mM) was 0.912 ± 0.02 and the NP40-soluble protein abundance (TTF1; concentration: 10mM) was 0.949 ± 0.045. The NP40-soluble protein abundance (UniProt Q147X3|Q147X3-2; concentration: 1mM) was 0.992 ± 0.016, the NP40-soluble protein abundance (UniProt Q147X3|Q147X3-2; concentration: 2mM) was 0.971 ± 0.025 and the NP40-soluble protein abundance (UniProt Q147X3|Q147X3-2; concentration: 4mM) was 1.01 ± 0.059. It also gave an NP40-soluble protein abundance (UniProt Q147X3|Q147X3-2; concentration: 6mM) of 1.03 ± 0.046, an NP40-soluble protein abundance (UniProt Q147X3|Q147X3-2; concentration: 8mM) of 0.99 ± 0.023 and an NP40-soluble protein abundance (UniProt Q147X3|Q147X3-2; concentration: 10mM) of 1 ± 0.025.
